Source: PubChem (National Center for Advancing Translational Sciences (NCATS))
D2 ag-1 – activates the human D2 dopamine receptor; HEK293 T-REx D2 cells, calcium flux agonist mode; hit rate 0.53% among 340,000; P14416; activation, % at 2 µM; AID 485358;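 active = activation over 3 SD above normal in the single-dose calcium agonist read, cut at about 30% in these data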; also: 0% is about no effect
Target sequence (P14416 whole entry, looked up): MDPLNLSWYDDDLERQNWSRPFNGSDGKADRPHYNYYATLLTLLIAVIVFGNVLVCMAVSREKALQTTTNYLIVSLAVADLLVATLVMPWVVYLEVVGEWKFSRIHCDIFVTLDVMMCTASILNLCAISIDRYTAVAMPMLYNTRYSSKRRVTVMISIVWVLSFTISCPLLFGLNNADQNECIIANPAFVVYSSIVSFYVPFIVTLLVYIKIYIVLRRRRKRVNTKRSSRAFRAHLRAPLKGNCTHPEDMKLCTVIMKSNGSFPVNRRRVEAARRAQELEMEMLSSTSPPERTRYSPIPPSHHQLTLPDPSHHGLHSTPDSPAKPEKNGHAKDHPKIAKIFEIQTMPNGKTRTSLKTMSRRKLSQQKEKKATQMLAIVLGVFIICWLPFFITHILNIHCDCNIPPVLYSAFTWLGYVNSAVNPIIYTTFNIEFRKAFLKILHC
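In this primary screen, compounds producing a positive calcium signal within 180 s of addition to tetracycline-induced, force-coupled HEK293 Trex D2 cells are flagged; cells are dye-loaded with a no-wash calcium kit beforehand.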
D2 PAM-1 – D2 dopamine receptor (human) potentiation. P14416. HEK293 T-REx D2, calcium flux, EC20 dopamine potentiation. potentiation, % at 10 µM. hit rate 0.34% among 340,000. AID 485347;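 active = potentiation over 3 SD above the plate norm, cut at about 30% in these data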; also: 0% is about no effect
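Tetracycline-induced HEK293 T-REx cells force-coupled to calcium signalling expressed D2; compounds were pin-added after a 10 s baseline, read kinetically 180 s, then an EC20 dopamine challenge followed with a further 180 s calcium read.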
D2 antag – D2 dopamine receptor (human) antagonism; P14416; HEK293 TREx D2 cells, calcium flux, dopamine EC80; inhibition, % at 10 µM; hit rate 2% among 340,000; in the data active = inhibition above about 30%; inactive = below that, where a call was filed; also: 0% is about no effect
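In this primary screen, negative modulation is detected by tracking calcium flux after an EC80 dopamine challenge in inducible HEK293 T-REx D2 cells preexposed to test compound for 180 s.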
D2 ag-2 – agonists of human D2 dopamine receptor (beta-arrestin); P14416; hit rate 0.084% among 360,000; AID 624465; activation, % (no concentration beside the values); DiscoveRx PathHunter D2 beta-arrestin, luminescence, 90 min; 100% = 57 uM dopamine signal; in the data active = activation above about 40%; inconclusive = between about 15% and that limit
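DiscoveRx PathHunter D2 beta-arrestin cells (2,100/well) attached overnight, then compound-stimulated 90 min at 37 C in HBSS/10 mM HEPES/0.1% Tween-20 buffer; beta-galactosidase complementation read by luminescence after 1 h at ambient temperature. Dopamine 57 uM final (EC100) as control.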
D2 PAM-2 – positive allosteric modulators of human D2 dopamine receptor | P14416 | DiscoveRx D2 beta-arrestin cells, luminescence, 90 min; 100% = 57 uM dopamine signal | potentiation, % (concentration not given with the values) | hit rate 0.23% among 360,000 | AID 624464; in the data active = potentiation above about 50%; inconclusive = mostly about 30% to 49%
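D2 cells co-treated with compound plus 50 nM dopamine (EC20) for 90 min at 37 deg C to detect potentiation. Beta-arrestin recruitment was read as enzyme-fragment luminescence after 1 h at ambient temperature. Full response was set by 57 uM dopamine.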
D3 ag – activates human D3 dopamine receptor beta-arrestin recruitment | shares compounds with D2 ag-1 | DiscoveRx D3 beta-arrestin cells, luminescence, 90 min | Potency, µM (highest dose often 76.9 µM), for inactives: top-dose activation, usual class: activators | hit rate 4% among 2,300;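 also: potency is read from the fitted curve at half-maximal effect; 100% = dopamine control response; nearly all actives have a fitted effect of over 70% in size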
D2 ag-3 – counter-screen for D3 agonists: human D2 dopamine receptor agonism | shares compounds with D2 ag-1 | DiscoveRx PathHunter D2 beta-arrestin, luminescence, 90 min; response scale: percent relative to full dopamine signal | Potency, µM (doses to about 76.9 µM), for inactives: at the highest dose activation, usual class: activators | hit rate 5.9% among 2,300; also: potency is read from the fitted curve at half-maximal effect; % of control where 0% means no effect; nearly all actives have a fitted effect of over 70% in size
* hit, by the source's call. This is a sample that favours compounds with a hit; in the whole collection about 2.4% have one here. Unless noted, calls follow the shape of the dose curve; as a rule, active = well fitted activation curve with a large enough effect; inconclusive = small, poorly fitted or top-dose-only effect; inactive = flat fitted curve, though single readings scatter.

Results for CC(C)C(=O)Nc1ccc2c(c1)nc(CCN1CCN(c3ccccc3)CC1)n2C ?
D2 ag-1: 61*; D2 PAM-1: -21; D2 antag: 18; D2 ag-2: -2; D2 PAM-2: -9; D3 ag: inconclusive; D2 ag-3: 8%

How did CC(C)(Oc1ccc(Cl)cc1)C(=O)Nc1nnc2n1CCS2 do in these assays?
D2 PAM-1: -6

How did Cc1ccccc1CSCCNC(=O)CN(c1ccccc1)S(=O)(=O)N(C)C do in these assays?
D2 ag-1: 0; D2 PAM-1: -1

What do the screens show for `O=C(c1ccccc1F)N1CCN(S(=O)(=O)c2ccc3c(c2)OCCO3)CC1`?
D2 ag-1: -1; D2 PAM-1: -11; D2 antag: 6; D2 ag-2: 0; D2 PAM-2: 0

What do the screens show for `c1ccc(CCN=C2CCCc3c2[nH]c2ccccc32)cc1`?
D2 ag-1: 77*; D2 PAM-1: -23; D2 antag: 58*; D2 ag-2: 13; D2 PAM-2: 8; D3 ag: inconclusive; D2 ag-3: inconclusive

How did COc1cc(OC)cc(C(=O)NC(C(=O)Nc2ccc(N3CCOCC3)cc2)C(C)C)c1 (centres undefined) do in these assays?
D2 ag-1: 0; D2 PAM-1: -5; D2 antag: 2; D2 ag-2: 1; D2 PAM-2: -21

How did CCOC(=O)C1(C(F)(F)F)N=C(C(F)(F)F)Nc2cc(C)c(C)cc21 (centres undefined) do in these assays?
D2 ag-1: 29; D2 PAM-1: -16; D2 antag: -9; D2 ag-2: -1; D2 PAM-2: 0; D3 ag: 5%; D2 ag-3: -6%

How did O=C1OC(N2CCN(C(=O)c3ccco3)CC2)c2ccccc21 (centres undefined) do in these assays?
D2 ag-2: 6; D2 PAM-2: -12; D3 ag: 24%; D2 ag-3: 14%

What do the screens show for `COc1ccc(NC(=O)c2cc3c(=O)n(Cc4cccs4)ccc3nc2C)c(OC)c1`?
D2 ag-1: 2; D2 PAM-1: -2

Results for Cc1cc2c(cc1NS(=O)(=O)c1ccc(NC(=O)CC(C)C)cc1)n(C)c(=O)c(=O)n2C ?
D2 ag-1: 1; D2 PAM-1: -4

Results for Nc1nc(N2CCN(Cc3ccccc3)CC2)n[nH]1 ?
D2 ag-1: 94*; D2 PAM-1: -27; D2 antag: -19; D2 ag-2: 68*; D2 PAM-2: inconclusive; D3 ag: inconclusive; D2 ag-3: 4.5µM*

What do the screens show for `Cn1c(=O)oc2cc(S(=O)(=O)NCCN3CCCCCC3)ccc21`?
D2 ag-1: 1; D2 PAM-1: -9; D2 antag: 15; D2 ag-2: 0; D2 PAM-2: 9

Results for COc1ccc(CC(=O)Nc2ccc(F)c(F)c2F)cc1S(=O)(=O)N1CCOCC1 ?
D2 ag-1: 1; D2 PAM-1: 5; D2 antag: 6; D2 ag-2: -2; D2 PAM-2: -3; D3 ag: 4%; D2 ag-3: 7%

How did CCCCN(C)CCNC(=O)c1ccc2c(c1)NC(=O)C(N1CCCCC1)S2 (centres undefined) do in these assays?
D2 ag-1: 50*; D2 PAM-1: -21; D2 antag: 73*; D2 ag-2: -1; D2 PAM-2: -42; D3 ag: inconclusive; D2 ag-3: 15%
